High-throughput results as filed in PubChem.
Hits are enriched below; roughly 1.1% of the tested compounds scored in any of these assays.
MOR-DOR ag: OPRM1-OPRD1 heterodimerization agonism | activation, % at 9.3 µM | 340,000 tested, 0.3% active | AID 504326 | cells, luminescence;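 also: 0% = vehicle-treated cells and 100% = reference agonist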
HTR5A inv ag: inverse agonist of human HTR5A in OPRM1-OPRD1 counter-screen; 340,000 tested, 0.083% active; inhibition, % at 9.3 µM; HTR5A cell line, luminescence, inverse agonism; AID 504634; in the data active = inhibition mostly above about 23%, no sharp cut-off; inactive = mostly below about 18%;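 also: 0% = cells with DMSO and 100% = no-cell wells with DMSO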
Target sequence (P47898 whole entry, looked up): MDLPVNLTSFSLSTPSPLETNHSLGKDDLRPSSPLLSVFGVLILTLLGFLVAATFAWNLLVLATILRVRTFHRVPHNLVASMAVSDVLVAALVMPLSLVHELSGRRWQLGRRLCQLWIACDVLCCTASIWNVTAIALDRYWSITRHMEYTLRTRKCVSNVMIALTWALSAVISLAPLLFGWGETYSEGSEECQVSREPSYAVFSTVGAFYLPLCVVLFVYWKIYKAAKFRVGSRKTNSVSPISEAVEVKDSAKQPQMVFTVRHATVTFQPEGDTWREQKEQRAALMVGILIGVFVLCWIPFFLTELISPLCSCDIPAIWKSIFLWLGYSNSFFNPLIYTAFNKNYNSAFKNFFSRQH
MOR-DOR inv ag: mu-delta opioid heterodimer inverse agonism; P35372+P41143; cell-based MOR-DOR heterodimer luminescence; inhibition, % at 9.3 µM; 340,000 tested, 0.21% active; AID 504357; in the data active = inhibition above about 22%, passing the limit was not always enough;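 also: 0% = cells with DMSO and 100% = wells without cells with DMSO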
HTR5A ag: HTR5A agonism, opioid heterodimer counter-screen. activation, % at 9.3 µM. P47898. AID 504692. 340,000 tested, 0.61% active. HTR5A agonist assay, luminescence, cell-based; in the data active = activation mostly above about 9.5%, no sharp cut-off; inactive = mostly below about 7.6%;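 also: 0% = cells with vehicle only and 100% = reference agonist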
OPRM1-D1 ag cf: OPRM1-OPRD1 heterodimer agonism, confirmation; shares compounds with MOR-DOR ag; cells, MOR-DOR heterodimerization, luminescence complementation; activation, % at 9.3 µM; 830 tested, 45% active; AID 504904;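 also: 0% = vehicle-treated cells and 100% = reference agonist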
HTR5A ag counter: counter-screen for OPRM1-OPRD1 agonists: human HTR5A agonism. shares compounds with MOR-DOR ag. HTR5A agonist counterscreen, cell luminescence. activation, % at 9.3 µM. 830 tested, 8% active. AID 504905; in the data active = activation above about 17%;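 also: 0% = vehicle-treated cells and 100% = reference agonist response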
The depositor's hits bear a star; i = inactive; / = not tested or not shown. Rule as the data show it, unless noted: active = activation above about 18%; inactive = the rest.

SMILES | MOR-DOR ag | HTR5A inv ag | MOR-DOR inv ag | HTR5A ag | OPRM1-D1 ag cf | HTR5A ag counter
Cc1cccc(NC(=S)NCC(c2cccnc2)N(C)C)c1C (stereo unspecified) | 416* | 10 | i | -4 | 412* | 4
COc1ccc(S(=O)(=O)/N=C2\C=C(Nc3ccc(O)cc3)C(=O)c3ccccc32)cc1 | 21* | 0 | -119 | 0 | 7 | 1
CC(=O)Nc1ccc(S(=O)(=O)Nc2cccc3cccnc23)cc1 | -5 | 20 | 26 | -8 | / | /
Nc1ccc(-c2ccc(C(=O)O)s2)cn1 | 0 | 1 | 0 | 0 | / | /
CC(C)c1ccccc1NC(=O)c1cccc(NC(=O)c2ccccc2)c1 | 48* | 8 | -293 | -1 | 8 | 4
CCOC(=O)c1c2c(n(Cc3ccccc3)c1C)C(=O)C(=O)c1ccccc1-2 | 19* | -32 | -85 | 8 | 16 | 0
Oc1ccccc1N1CCN(C(c2ccccc2)c2ccccc2)CC1 | 27* | -29 | -171 | 10 | 23* | -2
O=C(N/N=C/c1cccnc1)c1ccccc1OCc1ccc(Br)cc1 | 24* | 8 | -126 | -3 | 14 | 5
COC(=O)NCC(c1ccc2c(c1)OCO2)N1CCN(c2ccc(OC)cc2)CC1 (stereo unspecified) | 79* | -3 | -422 | 4 | 0 | -4
O=[N+]([O-])c1ccc(SNc2ccccc2)c([N+](=O)[O-])c1 | 20* | -15 | -102 | 4 | 13 | 6
Cc1c(CCOC(=O)c2ccccc2)sc[n+]1CC(=O)c1ccc(Br)cc1 | 36* | -17 | -288 | 6 | 54* | -1
COc1ccc(C(CNC(=O)c2cccc(NS(=O)(=O)c3ccc(C)c(F)c3)c2)N(C)C)cc1 (stereo unspecified) | 70* | 7 | -363 | -3 | 1 | -2
CCSc1nnc(NC(=O)c2cc(-c3ccccc3O)n[nH]2)s1 | 32* | -15 | -171 | 1 | 10 | 1
Cc1ccc2c(Cl)c(Cc3ccccc3)c(=S)[nH]c2n1 | 21* | -2 | -104 | 0 | 35* | -2
O=C(N/N=C/c1c(O)ccc2ccccc12)c1ccc(Br)o1 | 24* | -16 | -139 | 4 | -3 | -6
Cc1ccc(C(=O)C2=C(O)C(=O)N(Cc3cccnc3)C2c2ccc(OC(C)C)cc2)o1 (stereo unspecified) | -6 | -14 | 19 | 2 | / | /
COc1ccc(NC(=O)N2CCN(S(C)(=O)=O)CC2)c(OC)c1 | -2 | 6 | 9 | -2 | / | /
CON/C=N/C(=S)Nc1ncc(C(F)(F)F)cc1Cl | -4 | -21 | 22 | 2 | / | /
COc1ccc(C/C(N)=N/OC(=O)c2ccc(Cl)cc2)cc1 | 3 | -18 | -14 | 7 | / | /
CCOC(=O)C1=C(C)N(Cc2ccccc2)C(=O)NC1c1ccccc1OS(=O)(=O)c1ccccc1[N+](=O)[O-] (stereo unspecified) | 65* | 6 | -380 | -2 | 1 | -4
CC(=O)Nc1ccc(OCC(O)Cn2nc(C)c(C)c2C)cc1 (stereo unspecified) | -3 | 11 | 14 | -3 | / | /
COc1ccc(C(CNC(=O)c2cccc(NS(=O)(=O)c3ccc(Br)cc3)c2)N(C)C)cc1 (stereo unspecified) | 74* | 14 | -384 | -6 | 12 | 4
CN(C)/C=C/C(=O)c1ccc(OCCN(C)c2ccccn2)cc1 | 20* | -8 | -91 | 2 | 1 | -3
COc1ccc(C2Nc3ccccc3C(=O)N2Cc2ccco2)cc1COc1ccc(NC(C)=O)cc1 (stereo unspecified) | 117* | -10 | i | 7 | 68* | -3
Cc1ccc(OCCSCc2nnc(NC(=O)Nc3cccc(Cl)c3)s2)cc1 | 19* | -17 | -100 | 5 | -2 | 0
SMILES | MOR-DOR ag | HTR5A inv ag | MOR-DOR inv ag | HTR5A ag | OPRM1-D1 ag cf | HTR5A ag counter
CCOC(=O)C1(CCOC)CCN(Cc2ccccc2-c2ccco2)CC1 | 130* | -7 | i | 3 | 33* | 7
Cn1nccc1C(=O)Nc1nnc(C2CC2)s1 | 0 | -12 | 2 | 3 | / | /
CCN(CC(=O)NCc1cccs1)C(=O)/C=C/c1cccc(Cl)c1Cl | -1 | 3 | 6 | -1 | / | /
CN1CCN(c2ccc(NC(=O)c3ccc(-c4ccc(Cl)cc4)o3)cc2)CC1 | 306* | -31 | i | 9 | 20* | -2
COc1ccc(/C=C2\C(=O)NC(=O)c3ccccc32)cc1OC | 0 | -15 | 1 | 4 | / | /
Cc1cc(C(C)(C)C)ccc1OCCCCN1CCCC1 | -2 | 7 | 14 | -5 | / | /
CC(=O)Nc1ccc(NC(=O)C(=O)NCC(c2ccco2)N2CCc3ccccc3C2)cc1 (stereo unspecified) | 21* | -14 | -134 | 8 | 22* | 8
CCN(Cc1ccccc1)S(=O)(=O)c1ccc(C(=O)N(CCCN(C)C)c2nc3c(C)c(C)ccc3s2)cc1 | 31* | -16 | -172 | 6 | 41* | 1
Cc1ccc(S(=O)(=O)N2CCCN(C(=O)CNC(=O)c3cccc(C)c3)CC2)cc1 | -2 | -3 | 7 | 1 | / | /
O=C1C(Cl)=C(N2CCOCC2)C(=O)N1c1cccc(Cl)c1 | 0 | 30 | -1 | 2 | / | /
C/C(=N\NC(=O)Cc1ccccc1)c1ccc(Br)s1 | 5 | 3 | -24 | -1 | / | /
C/C(=N\NC(=O)C1COc2ccccc2O1)c1cc2ccccc2o1 (stereo unspecified) | 1 | 4 | -10 | -1 | / | /
CCOC(=O)C1(CC2CCCCO2)CCN(Cc2c(C)cc(C)cc2-n2cccn2)CC1 (stereo unspecified) | 199* | -29 | i | 9 | 267* | 2
CC1CN(C)C(C)c2c1oc1ccc(N)cc21 (stereo unspecified) | 72* | -12 | -373 | -3 | 58* | 4
O=C1OCCC1Sc1nnc(-c2ccccc2Cl)n1Cc1ccccc1 (stereo unspecified) | 2 | -20 | -10 | 7 | / | /
COc1cccc(/C=C/C(=O)NCc2cn3cc(Cl)ccc3n2)c1OC | 1 | -1 | -3 | 0 | / | /
COc1ccc(Cc2noc(CN(C)CC3(N4CCOCC4)CCCCC3)n2)cc1OC | 1 | 2 | -5 | -1 | / | /
CSc1nnc(C)c(=O)n1COC(=O)c1ccc(S(=O)(=O)N(C)C)cc1 | -1 | -10 | 6 | 4 | / | /
Cc1c(CCC(=O)O)c(=O)oc2cc3occ(-c4ccc(Br)cc4)c3cc12 | -1 | -5 | 6 | 1 | / | /
Cc1ccc(C)c(S(=O)(=O)N2CCN(C(=O)c3cccnc3)CC2)c1 | -1 | -37 | 10 | -1 | / | /
